Several values for one entry are separate records, joined by “and”; a condition that tells them apart may be missing. Equal values may be shown once. Results filed as inconclusive are left out. Where a call stands in place of a potency, no number is given. Values without a mark were called inactive. Activity calls are given as the source filed them. Calls follow the shape of the dose curve; as a rule, active = well fitted curve in the direction sought with a large enough effect; inconclusive = small, poorly fitted or top-dose-only effect, or another doubt; inactive = no such curve, though single readings can be large; an effect the other way counts as inactive or inconclusive.
Assays:
[1] = biological target: Cellular tumor antigen p53 (Homo sapiens) (UniProt P04637); assay: Primary qHTS for small molecule compounds that upregulate eGFP-tagged delta133p53alpha (in N-terminal) cells. (AID 2060322); details: NCI-H358 eGFP-delta133p53alpha fluorescence, 24 h; activation: active compounds read high; also: nearly all actives have a fitted effect of over 75% in size; also: potency is read from the fitted curve at half-maximal effect; as to activation: series mostly up to about 56 µM
Summary of the method: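 NCI-H358 cells pre-induced 24 h with 10 ng/ml doxycycline to express N-terminal eGFP-delta133p53alpha, then dosed 24 h at 37C without doxycycline; fixed, Hoechst-stained, GFP intensity by laser scanning cytometry, normalized to DMSO (0%) and 57.5 uM 5-azacytidine (100%).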

[2] = biological target: Aldehyde dehydrogenase, mitochondrial (Homo sapiens) (UniProt P05091); assay: qHTS for Inhibitors of the Aldehyde Dehydrogenase Family (ALDH2) Primary screen (AID 2061308); also: nearly all actives have a fitted effect of over 55% in size
[3] = biological target: Retinaldehyde dehydrogenase 3 (Homo sapiens) (UniProt P47895); assay: qHTS for Inhibitors of the Aldehyde Dehydrogenase Family (ALDH1A3) Primary screen (AID 2061315)

Cellular tumor antigen p53 (Homo sapiens), sequence (P04637 whole entry, looked up): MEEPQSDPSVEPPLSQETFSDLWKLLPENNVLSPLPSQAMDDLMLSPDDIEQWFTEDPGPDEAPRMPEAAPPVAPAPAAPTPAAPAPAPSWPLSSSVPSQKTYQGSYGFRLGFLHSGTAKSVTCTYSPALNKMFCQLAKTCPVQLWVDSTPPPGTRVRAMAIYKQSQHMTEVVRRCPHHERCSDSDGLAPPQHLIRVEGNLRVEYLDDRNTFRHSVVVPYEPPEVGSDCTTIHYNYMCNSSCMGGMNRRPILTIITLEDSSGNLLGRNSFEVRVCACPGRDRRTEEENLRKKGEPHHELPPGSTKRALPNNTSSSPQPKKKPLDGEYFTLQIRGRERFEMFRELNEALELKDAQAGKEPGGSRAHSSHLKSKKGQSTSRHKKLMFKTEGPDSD

Row | Structure (SMILES) | activation [1] | Potency [2] | Potency [3] | Potency [1] | activity change, negative = inhibition [2] | activity change, negative = inhibition [3]
1 | C=C(C(=O)O)C1CCC2(C)CCC(O)C(=C)C2C1 (configuration not stated) | 9.82% | inactive | inactive |  |  | 
2 | C=C1CC[C@@H](O)[C@]2(C)C[C@H]3OC(=O)C(=C)[C@H]3CC12 (some centres not stated) |  | inactive | inactive | 21.3 µM (active) |  | 
3 | CC(=O)/C=C/C1(O)C(C)CC(O[C@@H]2O[C@H](CO)[C@@H](O)[C@H](O)[C@H]2O)CC1(C)C (some centres not stated) | 2.68% | inactive | inactive |  |  | 
4 | CN1CCN(C(=O)c2ccc(Nc3nccc(-c4cccs4)n3)cc2Cl)CC1 |  | inactive | inactive | 30.1 µM (active) |  | 
5 | CC1(C)CC[C@]2(C(=O)O)CC[C@]3(C)C(=CCC4[C@@]5(C)CC[C@H](O[C@H]6O[C@H](C(=O)O)[C@@H](O)[C@H](O[C@@H]7O[C@H](CO)[C@H](O)[C@H](O)[C@H]7O)[C@H]6O)C(C)(C)C5CC[C@]43C)[C@@H]2C1 (some centres not stated) | -5.36% | inactive | inactive |  |  | 
6 | C=C[C@@](C)(CCC=C(C)C)O[C@@H]1O[C@H](CO[C@@H]2OC[C@H](O)[C@H](O)[C@H]2O)[C@@H](O)[C@H](O)[C@H]1O | -11.5% | inactive | inactive |  |  | 
7 | COC(=O)[C@@]1(O)C=CC[C@@H]2[C@@]3(C)C[C@@H](c4ccoc4)OC(=O)[C@H]3CC[C@]21C | 7.14% | inactive | inactive |  |  | 
8 | C[C@]1(OC(=O)/C=C/c2ccccc2)C[C@H](O)[C@]2(O)C=CO[C@@H](O[C@@H]3O[C@H](CO)[C@@H](O)[C@H](O)[C@H]3O)C12 (some centres not stated) | -18.3% | inactive | inactive |  |  | 
9 | COC(=O)C[C@H]1C(C)(C)[C@H](OC(=O)C(C)C)C2CC3=C4CC(=O)O[C@@H](c5ccoc5)[C@]4(C)CCC3[C@@]1(C)C2=O (some centres not stated) | 11.6% | inactive | inactive |  |  | 
10 | C[C@@H]1C[C@@H](O)[C@@]23CO[C@]2(CO)CCC[C@@H]3[C@@]12C[C@@H](c1ccoc1)OC2=O | 24.4% | inactive | inactive |  |  | 
11 | C/C=C1/C[N+](C)([O-])C2Cc3c([nH]c4ccccc34)C(=O)CC1C2C(=O)OC (configuration not stated) | -9.82% | inactive | inactive |  |  | 
12 | COc1cc(C(=O)OC(COCCC(C)C)CN2CCOCC2)cc(OC)c1OC (configuration not stated) | 14.3% | inactive | inactive |  |  | 
13 | C=C1[C@@H]2[C@H]3OC(=O)C(=C)[C@@H]3CC[C@@](C)(O)[C@@H]2C[C@@H]1O[C@@H]1O[C@H](CO)[C@@H](O)[C@H](O)[C@H]1O | 15.2% | inactive | inactive |  |  | 
14 | CC12CCC3c4ccc(O)cc4CCC3C1CCC2OC1OC(C(=O)O)C(O)C(O)C1O (configuration not stated) | -11.7% | inactive | inactive |  |  | 
15 | C/C(=C\CO)CC/C=C(\C)C(=O)O[C@H]1[C@H](OC2OC=C(C(=O)O)C3CCC(C)(O)C23)O[C@H](CO)[C@@H](O)[C@@H]1O (some centres not stated) | -22.3% | inactive | inactive |  |  | 
16 | CC12CCC3C(C)(C)C(O)CCC3(C)C1Cc1c(oc(C(=O)O)cc1=O)O2 (configuration not stated) | -9.92% | inactive | inactive |  |  | 
17 | CC1CCC2C(C)(C)C(O)CCC2(C)C12Cc1c(O)cc3c(c1O2)CN(C(CCC(N)=O)C(=O)O)C3=O (configuration not stated) | -13.7% | inactive | inactive |  |  | 
18 | COC(=O)C(CC1(OC(=O)C(C)C)c2ccccc2N2C(=O)C(C)(C)N(O)C21)n1cnc2ccccc2c1=O (configuration not stated) | 3.05% | inactive | inactive |  |  | 
19 | CC(C)=CCC/C(C)=C/Cc1ccc(O)c(C2OC(=O)c3cc(C(=O)O)cc(O)c32)c1O (configuration not stated) | -1.53% | inactive | inactive |  |  | 
20 | C[C@@H]1C(=O)O[C@H]2[C@H]1CC[C@@]1(C)C(=O)C=C[C@@](C)(O)[C@H]21 | 15.2% | inactive | inactive |  |  | 
21 | COC1OC(=O)C2=C1C1(C)CCCC(C)(C)C1CC2O (configuration not stated) | -8.04% | inactive | inactive |  |  | 
22 | CC1(C)CC2C(O)c3cocc3CC(C)(O)C2C1 (configuration not stated) | -8.04% | inactive | inactive |  |  | 
23 | Nc1ccc(S(=O)(=O)Nc2nccs2)cc1 | 18.4% and 0.333% | inactive | inactive |  |  | 
24 | C[N+]1(C)[C@@H]2CC[C@H]1CC(OC(=O)C(O)c1ccccc1)C2 (some centres not stated) | 13.7% | inactive | inactive |  |  | 
25 | C=C1CC2C(C)(CCC(=O)O)C(C(C)(C)O)CCC2(C)C2C(=O)OC(C)(C(=O)OC)C(=O)C12C (configuration not stated) | 10.7% | inactive | inactive |  |  | 

Row | Structure (SMILES) | activation [1] | Potency [2] | Potency [3] | Potency [1] | activity change, negative = inhibition [2] | activity change, negative = inhibition [3]
26 | CC(C)(O)CC(CO)NC(=O)CC(O)CC(=O)Cc1ccccc1 (configuration not stated) | 22.1% | inactive | inactive |  |  | 
27 | C[C@@H]1CCC2C(C)(C)[C@H](O)CC[C@]2(C)[C@@]12Cc1c(O)cc3c(c1O2)CN([C@@H](CCC(=O)O)C(=O)O)C3=O (some centres not stated) | -9.16% | inactive | inactive |  |  | 
28 | O=C(Nc1ccn(Cc2c(F)cccc2C(F)(F)F)n1)c1c(F)cccc1F | 1.67% | inactive | inactive |  |  | 
29 | CC1(C)CC[C@]2(C(=O)O[C@@H]3O[C@H](CO[C@@H]4O[C@H](CO)[C@@H](O)[C@H](O)[C@H]4O[C@@H]4O[C@H](CO)[C@H](O)[C@H](O)[C@H]4O)[C@@H](O)[C@H](O[C@@H]4O[C@H](CO)[C@@H](O)[C@H](O)[C@H]4O)[C@H]3O)CC[C@]3(C)C(=CCC4[C@@]5(C)CC[C@H](O[C@@H]6OC[C@@H](O)[C@H](O)[C@H]6O)[C@@](C)(C(=O)O)C5CC[C@]43C)[C@@H]2C1 (some centres not stated) | 1.53% |  |  |  | 6.97% [at 11.2 µM] | 11.9% [at 11.2 µM]
30 | CC(=O)OC12CC(C)C(OC(=O)c3ccccc3)C1/C=C(/C)C(OC(=O)c1ccccc1)CC(=O)C(C)(C)/C=C/C(C)C2=O (configuration not stated) | -7.14% | inactive | inactive |  |  | 
31 | CCNC(=O)[C@@H]1CCCN1C(=O)[C@H](CCCN=C(N)N)NC(=O)[C@H](CC(C)C)NC(=O)[C@@H](C)NC(=O)[C@H](Cc1ccc(O)cc1)NC(=O)[C@H](CO)NC(=O)[C@H](Cc1c[nH]c2ccccc12)NC(=O)[C@H](Cc1cnc[nH]1)NC(=O)[C@@H]1CCC(=O)N1 | -6.33% | inactive | inactive |  |  | 
32 | C[C@@H]1O[C@@H](O[C@H]2[C@H](O)[C@@H](O)[C@H](OC[C@H]3O[C@@H](OC(=O)[C@]45CCC(C)(C)C[C@H]4C4=CCC6[C@@]7(C)CC[C@H](O[C@@H]8OC[C@H](O)[C@H](O[C@@H]9O[C@H](CO)[C@@H](O)[C@H](O)[C@H]9O)[C@H]8O)[C@@](C)(CO)C7CC[C@@]6(C)[C@]4(C)CC5)[C@H](O)[C@@H](O)[C@@H]3O)O[C@@H]2CO)[C@H](O)[C@H](O)[C@H]1O (some centres not stated) | -10.7% |  |  |  | 1.57% [at 11.2 µM] | 14.6% [at 11.2 µM]
33 | CC/C=C/C=C/C1(C)OC(CC(CO)OC)=CC1=O (configuration not stated) | 1.79% | inactive | inactive |  |  | 
34 | Cc1onc(C(=O)N2CCN(C(c3ccc(Cl)cc3)c3ccc(Cl)cc3)CC2)c1[N+](=O)[O-] | 10.7% | inactive | inactive |  |  | 
35 | CC(C)OC(=O)N1CCC(Oc2ncnc3c2cnn3-c2ccc(S(C)(=O)=O)cc2F)CC1 | 4.3% | inactive | inactive |  |  | 
36 | C=C(C)[C@@H]1CC[C@]2(C(=O)O)CC[C@]3(C)[C@H](CCC4[C@@]5(C)CCC(=O)C(C)(C)C5C(O)C[C@]43C)C12 (some centres not stated) | 13% | inactive | inactive |  |  | 
37 | Cc1sc(C)c(C(=O)NC2(c3ccc(C(=O)O)cc3)CC2)c1Cc1ccc(C(F)(F)F)cc1 | -4.77% | inactive | inactive |  |  | 
38 | CC1(C)CCCC2(C)C1C(O)C=C(CO)C2(O)CO (configuration not stated) | -13.7% | inactive | inactive |  |  | 
39 | NC[C@H]1CCC[C@@H](CNC(=O)[C@@H](Cc2c[nH]c3ccccc23)NC(=O)N2CCC3(C=Cc4ccccc43)CC2)C1 | 3% | inactive | inactive |  |  | 
40 | CCn1nnnc1NCc1ccc(C(C)C)cc1 | 3% | inactive | inactive |  |  | 
41 | COC(=O)C(CC1(O)c2ccccc2N2C(=O)C(CC(C)C)NC21)n1cnc2ccccc2c1=O (configuration not stated) | -1.53% | inactive | inactive |  |  | 
42 | CC[C@H](C)/C=C(C)/C=C/C1=CC2=CC(=O)[C@]3(C)OC(=O)[C@@H](C(C)=O)[C@@H]3C2=CO1 |  | inactive | inactive | 18.6 µM (active) |  | 
43 | O=C1NC2CCCCN2C12CCN(CCCN1c3ccccc3CCc3ccc(Cl)cc31)CC2 (configuration not stated) |  | inactive | inactive | 13.5 µM (active) |  | 
44 | COc1ccc(O[C@@H]2O[C@H](CO)[C@@H](O)[C@H](O)[C@H]2O)cc1OC | -17% | inactive | inactive |  |  | 
45 | CCOC(=O)c1cc(C#N)c(N2CCC(C(=O)NS(=O)(=O)Cc3ccccc3)CC2)nc1C | 5.67% | inactive | inactive |  |  | 
46 | COC(=O)c1cc(CN2CCN(C(=N)N)CC2)cc(C(=O)N2CCN(C(=O)c3ccc(C(=N)N)cc3)CC2)c1 | 1% | inactive | inactive |  |  | 
47 | CC1CCN(C(=O)CC#N)CC1N(C)c1ncnc2[nH]ccc12 (configuration not stated) | 1.79% | inactive | inactive |  |  | 
48 | O=C(OC[C@H]1O[C@H](O[C@]2(CO)O[C@H](CO)[C@@H](O)[C@@H]2O)[C@H](O)[C@@H](O)[C@@H]1O)c1ccc(O)cc1 | -2.68% | inactive | inactive |  |  | 
49 | CC1COC2(OC3CC4C5CC(O[C@@H]6O[C@H](C)[C@@H](O[C@@H]7O[C@@H](C)[C@H](O)[C@@H](O)[C@H]7O)[C@H](O)[C@H]6O)C6CC(O)CCC6(C)C5CCC4(C)C3C2C)C(O)C1 (some centres not stated) | -10.7% | inactive | inactive |  |  | 
